This passage reports composite z-score and z-score results from PubChem BioAssay.

Molecules are shown by their SMILES. The source made the active and inactive calls. Unless noted, no rule for the calls is given here.

Test [1] has as its system XIP peptide (Xip251-270) binding. Description: XIP fragment 251-270 binding compounds – biochemical, small-molecule microarray, fluorescence 635/667 nm, 0.1 µg/mL protein, primary screen (AID 1182). The note with it: fluorescent protein binding, 635 nm, higher = more signal, called active from +8 up or from −8 down.
For another test, the system named is XIP peptide (Xip251-270). The test can be described thus: compounds binding XIP fragment 251-270 – biochemical, small-molecule microarray, fluorescence 635/667 nm, 0.5 µg/mL protein, primary screen (AID 1183). The note with it: fluorescence 635 nm, higher = more signal.
The nature of test [2]: blood-stage malaria parasite viability loss – strain 3D7, DAPI fluorescence, 100 nL, primary screen (AID 1184).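 Also: parasites grown inside human red blood cells in medium with human serum.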 To be noted: P. falciparum 3D7 growth, 3 d, higher = more signal.
The target of test [3] is Homeobox protein Hox-A13 (Mus musculus) (UniProt Q62424). Description: disruptors of Hoxa13 oligonucleotide interaction – biochemical, fluorescence polarization, labeled oligonucleotide, primary screen (AID 1185). To be noted: Hoxa13:DNA binding, 15 min, higher = more signal, called active from +8 up or from −8 down.
Sequence of Homeobox protein Hox-A13 (Mus musculus) (Q62424 whole entry, looked up): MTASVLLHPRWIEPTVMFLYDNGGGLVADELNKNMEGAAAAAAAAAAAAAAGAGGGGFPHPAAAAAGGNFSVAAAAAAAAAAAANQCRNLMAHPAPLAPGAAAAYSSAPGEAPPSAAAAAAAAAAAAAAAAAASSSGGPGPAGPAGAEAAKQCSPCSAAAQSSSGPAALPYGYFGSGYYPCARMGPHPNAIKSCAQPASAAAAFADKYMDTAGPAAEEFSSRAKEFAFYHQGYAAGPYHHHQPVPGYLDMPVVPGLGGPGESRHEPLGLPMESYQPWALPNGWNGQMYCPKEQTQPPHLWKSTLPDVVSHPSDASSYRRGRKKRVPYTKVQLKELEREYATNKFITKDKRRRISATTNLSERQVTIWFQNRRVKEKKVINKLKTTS
The nature of test [4]: blockers of DNA damage checkpoint Chk1 activation – imaging, HeLa, hydroxyurea, phospho-Chk1 antibody, percent positive cells, primary screen (AID 1186). To be noted: hydroxyurea-induced phospho-Chk1 immunofluorescence imaging, higher = more signal.
Test [5] can be described thus: blockers of DNA damage checkpoint Chk1 activation – imaging, HeLa, hydroxyurea, phospho-Chk1 nuclear intensity, primary screen (AID 1187). To be noted: hydroxyurea-induced phospho-Chk1 immunofluorescence imaging, higher = more signal.

On to `O=C(NCCN1CCOCC1)[C@@H]1c2ccccc2C(=O)N(Cc2ccccc2)[C@H]1c1ccc(CO)cc1`, for which the composite z-score in test [1] was -0.181 (inactive); in the test with XIP peptide (Xip251-270), -0.314. The z-score in test [2] is 0.681; in test [3], -3.79 (inactive); in test [4], -0.697 (inactive); in test [5], -0.974 (inactive).
On to `O=C(NCC(O)CO)[C@@]1(CCS(=O)(=O)c2ccccc2)COC(c2ccc(OCCCO)cc2)=N1` (stereo partly specified), for which the composite z-score in test [1] is -0.119 (inactive); in the test with XIP peptide (Xip251-270), 0.696. The z-score was -0.475 in test [2], -5.1 (inactive) in test [3], -0.275 (inactive) in test [4] and -0.556 (inactive) in test [5].
Take `CC1(C)C(=O)C(c2ccccc2)=C2CN3C(=O)N(CCc4ccccc4)C(=O)C3(Cc3ccc(F)cc3)C=C21` (stereo unspecified): the figures for the composite z-score (in test [1]; in the test with XIP peptide (Xip251-270)) were 0.2 (inactive) and 0.328, respectively. Also, the z-score is -1.81 in test [2], -1.99 (inactive) in test [3], 0.478 (inactive) in test [4] and -0.173 (inactive) in test [5].
In the case of `C=C[C@@H](OC)[C@H](OC(=O)Nc1ccc(OC)cc1)c1ccc(OC)c(O)c1`, the values for the composite z-score (in test [1]; with XIP peptide (Xip251-270)) were 2.2 (inactive) and 0.462, respectively. Besides, the z-score in test [2] was 1.46; in test [3], -2.54 (inactive); in test [4], 1.11 (inactive); in test [5] it was 1.39 (inactive).
For the compound `COCCCNC(=O)[C@@]1(Sc2ccc(C)cc2)CC(=O)N(Cc2ccccc2Cl)[C@@H]1c1ccc(CO)cc1I`, the composite z-score in test [1] is -0.517 (inactive); in the test with XIP peptide (Xip251-270) it was 0.194. Also, the z-score in test [2] was 1.22; in test [3] it was -2.55 (inactive); in test [4], 0.234 (inactive); in test [5], 0.456 (inactive).
As for `C=CCNC(=O)[C@H]1[C@@H]2C(=O)O[C@@H](c3ccccc3)[C@@H](c3ccccc3)N2[C@@H](c2ccc(OCCO)cc2)[C@]12C(=O)Nc1ccc(C#CCNC(N)=O)cc12`, the composite z-score is 0.952 (inactive) in test [1] and 0.512 in the test on XIP peptide (Xip251-270). For the same compound, the z-score is -1.13 in test [2], -3.66 (inactive) in test [3], 0.0622 (inactive) in test [4] and 0.183 (inactive) in test [5].
In the case of `COC(=O)C1=CC(CCCO)=CC(C)N(Cc2cccc(OC(F)(F)F)c2)C=C1C(=O)OC` (stereo unspecified), the composite z-score was 0.0257 (inactive) in test [1] and 0.526 in the test with XIP peptide (Xip251-270). In addition, the z-score in test [2] is -1.12; in test [3], -7.74 (inactive); in test [4], -0.249 (inactive); in test [5], -0.655 (inactive).
As to `COCCOC(=O)N1C(=O)[C@@]2(c3cc(C#CCNC(N)=O)ccc31)[C@H](c1ccc(OCCO)cc1)N1[C@H](c3ccccc3)[C@H](c3ccccc3)OC(=O)[C@H]1[C@@H]2C(N)=O`, the results for the composite z-score (in test [1]; in the test on XIP peptide (Xip251-270)) were 0.236 (inactive) and 0.442, respectively. Further, the z-score in test [2] is 0.691; in test [3], -2.25 (inactive); in test [4] it was 0.139 (inactive); in test [5], 0.189 (inactive).
With `COCCOC(=O)N1C(=O)[C@@]2(c3cc(C#CCC(C(=O)OC)C(=O)OC)ccc31)[C@H](C(=O)NC[C@H](O)c1ccccc1)[C@H]1C(=O)O[C@H](c3ccccc3)[C@H](c3ccccc3)N1[C@@H]2c1ccc(O)cc1`, the composite z-score in test [1] is 0.363 (inactive); with XIP peptide (Xip251-270), 0.724. Also, the z-score in test [2] was -1.84; in test [3], -1.61 (inactive); in test [4], -0.129 (inactive); in test [5], -0.117 (inactive).
Take `CCOC(=O)C[C@H]1[C@H](OC(=O)c2ccc(C(=O)c3ccccc3)cc2)[C@@H](NC(=O)CC(C)C)c2cc(OCCCO)ccc2N1C(=O)Cc1ccc(OC)cc1`: the results for the composite z-score (in test [1]; in the test on XIP peptide (Xip251-270)) were 0.595 (inactive) and 0.396, respectively. For the same compound, the z-score in test [2] was -0.241; in test [3], -3.06 (inactive); in test [4] it was 0.291 (inactive); in test [5], -0.261 (inactive).
For the compound `COCCOC(=O)N1C(=O)[C@@]2(c3ccccc31)[C@H](c1ccccc1OCCO)N1[C@H](c3ccccc3)[C@H](c3ccccc3)OC(=O)[C@H]1[C@@H]2C(N)=O`, the composite z-score is 2.37 (inactive) in test [1] and 0.784 with XIP peptide (Xip251-270). For the same compound, the z-score in test [2] was -0.946; in test [3] it was -4.81 (inactive); in test [4], 0.0327 (inactive); in test [5], 0.12 (inactive).
On to `C=C(C)C1CCC(C(O)C2C=CC3C(=O)N(C)C(=O)C3N2Nc2cc(OC)c(OC)c(OC)c2)CC1` (stereo unspecified), for which the composite z-score in test [1] was 0.287 (inactive); with XIP peptide (Xip251-270), 0.596. The z-score in test [2] is -0.593; in test [3], -5.2 (inactive); in test [4], -0.113 (inactive); in test [5] it was -0.431 (inactive).
As to `O=C1OCCC=C[C@H]2OC34C=CCN(c5ccc(Cl)cc5)C(=O)[C@H]3N(CCCCCCO)C(=O)[C@@H]4C12` (stereo partly specified), the composite z-score in test [1] is 0.43 (inactive); with XIP peptide (Xip251-270), -0.619. Besides, the z-score was -0.278 in test [2], -5.62 (inactive) in test [3], -0.301 (inactive) in test [4] and 0.116 (inactive) in test [5].
With `C[C@]1(C(=O)NCCN2CCOCC2)c2ccccc2C(=O)N(Cc2cc(F)cc(C(F)(F)F)c2)[C@H]1c1ccc(CO)cc1`, the results for the composite z-score (in test [1]; in the test on XIP peptide (Xip251-270)) were 1.14 (inactive) and 0.826, respectively. Besides, the z-score in test [2] was -0.736; in test [3], -3.91 (inactive); in test [4], -0.69 (inactive); in test [5] it was -0.691 (inactive).
As to `CCCCCCCCCCC(O)C1C=CC2C(=O)N(C)C(=O)C2N1Nc1cc(OC)c(OC)c(OC)c1` (stereo unspecified), the composite z-score in test [1] was 0.275 (inactive); in the test on XIP peptide (Xip251-270), -0.924. For the same compound, the z-score in test [2] is -0.326; in test [3], -3.83 (inactive); in test [4], 0.569 (inactive); in test [5], -0.418 (inactive).
With `CCOC(=O)C[C@H]1[C@H](OC(=O)c2ccccc2-c2ccccc2)[C@@H](NC(=O)c2ccc3ccccc3n2)c2cc(OCCCO)ccc2N1C(=O)c1ccccc1`, the figures for the composite z-score (in test [1]; in the test on XIP peptide (Xip251-270)) were 0.428 (inactive) and 0.04, respectively. Besides, the z-score was -1.66 in test [2], -2.46 (inactive) in test [3], 0.342 (inactive) in test [4] and 0.6 (inactive) in test [5].
For `CCOC(=O)C1=C[C@@H](C(C)(C)C)N(S(=O)(=O)c2ccc(C)cc2)[C@H]1c1ccccc1`, the results for the composite z-score (in test [1]; in the test with XIP peptide (Xip251-270)) were 0.19 (inactive) and 0.311, respectively. Besides, the z-score in test [2] was -2.01; in test [3] it was -0.661 (inactive); in test [4], 0.327 (inactive); in test [5] it was -0.0853 (inactive).
On to `CC(C)C(=C=CC[C@@H](O)c1cccc(OCCO)c1)C[C@@H](O)c1ccccn1`, for which the results for the composite z-score (in test [1]; in the test on XIP peptide (Xip251-270)) were -0.0008 (inactive) and 0.29, respectively. For the same compound, the z-score was -0.0244 in test [2], -5.17 (inactive) in test [3], -0.122 (inactive) in test [4] and 0.156 (inactive) in test [5].
Take `CCOC(=O)C1=CC[C@@H](c2ccccc2)N(S(=O)(=O)c2ccc(C)cc2)[C@H]1C=Cc1ccccc1`: the composite z-score is 0.0537 (inactive) in test [1] and 0.749 in the test with XIP peptide (Xip251-270). The z-score in test [2] is -2.01; in test [3] it was 1.66 (inactive); in test [4] it was -0.511 (inactive); in test [5] it was -0.645 (inactive).
In the case of `C=C(COC)/C(=C/C[C@@H](OC(C)=O)c1ccc(CO)o1)c1cc(C(=O)OC)ccc1OC`, the figures for the composite z-score (in test [1]; in the test on XIP peptide (Xip251-270)) were 0.824 (inactive) and 0.147, respectively. For the same compound, the z-score is 0.0394 in test [2], -4.84 (inactive) in test [3], -1.06 (inactive) in test [4] and -1.26 (inactive) in test [5].
For `CO[C@H]1O[C@H](CO)[C@@H](OC(=O)CCc2ccccc2)[C@H](OC(=O)c2cc3ccccc3[nH]2)[C@H]1OC(=O)c1cc2ccccc2[nH]1`, the results for the composite z-score (in test [1]; in the test with XIP peptide (Xip251-270)) were 0.983 (inactive) and 0.637, respectively. Further, the z-score is -1.03 in test [2], -0.797 (inactive) in test [3], -0.616 (inactive) in test [4] and -1.27 (inactive) in test [5].
Consider `CC(C)OC(=O)CC(=O)CC(O)c1ccc([N+](=O)[O-])cc1` (stereo unspecified), for which the composite z-score in test [1] was 0.319 (inactive); in the test on XIP peptide (Xip251-270), 0.469. Also, the z-score in test [2] is 0.697; in test [3], -1.67 (inactive); in test [4], -0.0884 (inactive); in test [5], -0.438 (inactive).
With `COC(=O)[C@@]1(Cc2ccccc2CN=[N+]=[N-])N=C(c2ccc(OCCCO)cc2)O[C@H]1c1ccccc1CN=[N+]=[N-]`, the composite z-score is 0.192 (inactive) in test [1] and 0.723 in the test with XIP peptide (Xip251-270). Besides, the z-score was -2.2 in test [2], 0.87 (inactive) in test [3], -0.598 (inactive) in test [4] and -0.223 (inactive) in test [5].
Consider `COCCOC(=O)N1C(=O)[C@@]2(c3cc(C#CCC(C(=O)OC)C(=O)OC)ccc31)[C@H](c1ccc(O)cc1)N1[C@H](c3ccccc3)[C@H](c3ccccc3)OC(=O)[C@H]1[C@@H]2C(=O)NC[C@H](O)c1ccccc1`, for which the composite z-score in test [1] is 0.398 (inactive); with XIP peptide (Xip251-270) it was 0.465. In addition, the z-score is -0.474 in test [2], -2.44 (inactive) in test [3], 0.101 (inactive) in test [4] and 0.524 (inactive) in test [5].
With `CCOC(=O)C1=CCC(c2ccco2)N(S(=O)(=O)c2ccc(C)cc2)C1` (stereo unspecified), the composite z-score in test [1] was 0.397 (inactive); in the test with XIP peptide (Xip251-270), 0.704. The z-score in test [2] was -0.0601; in test [3], -4.57 (inactive); in test [4], -0.641 (inactive); in test [5], -0.942 (inactive).
Regarding `O=C1O[C@H](c2ccccc2)[C@H](c2ccccc2)N2[C@H]1[C@@H](C(=O)N1CCCCCCC1)[C@]1(C(=O)Nc3ccc(C#CC4(O)CCCCCC4)cc31)[C@H]2c1ccccc1OCCO`, the values for the composite z-score (in test [1]; in the test on XIP peptide (Xip251-270)) were 5.88 (inactive) and 0.943, respectively. Besides, the z-score in test [2] is -1.88; in test [3], 4.4 (inactive); in test [4] it was -0.0468 (inactive); in test [5] it was 0.285 (inactive).
